The supplement of paper PMC6718421
± gives the uncertainty stated by the source.

Test system: Caenorhabditis elegans N2 (wild type)
Assay: animals with crystals or spheres in anterior pharynx; higher = more object (crystal/sphere) accumulation
Settings: 30 µM; 48 h; genotype: wild type N2; stage: L1 start
Experimental: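 Synchronized wild-type (N2) C. elegans L1 larvae (50 per well) were incubated in liquid NGM with E. coli HB101 and 30 uM of each wactive for 48 h. Live worms were scored by DIC and polarized-light microscopy for birefringent crystals or non-birefringent spheres in the anterior pharynx. At least 3 biological replicates were run with at least 20 worms each; the value is the mean % of animals carrying objects.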

Structure (SMILES) | animals
c1ccc(CSc2nnc(-c3ccccc3)o2)cc1 [wact-38] | 95.5 ± 3%
Cc1ccc(-c2cnc(-c3ccncc3)o2)cc1 [wact-23] | 0%
CCC1CCC(N2CCN(c3ccc([N+](=O)[O-])cc3)CC2)CC1 (stereo not drawn) [wact-6] | 3.24 ± 3%
O=[N+]([O-])c1ccc(N2CCN(CC3CC=CCC3)CC2)cc1 (stereo not drawn) [wact-47] | 0%
CCCc1nc(-c2ccc(-c3ccc(F)cc3)cc2)no1 [wact-390] | 88.33 ± 0.88%
O=C(Nc1cccc(Cl)c1)N1CCN(c2ccc([N+](=O)[O-])cc2)CC1 [wact-31] | 0%
Ic1cccc(-c2nnc(-c3ccccc3)o2)c1 [wact-51] | 51.5 ± 14%
COc1ccccc1CNC(=O)c1ccccc1I [wact-402] | 0%
Brc1ccc(-c2nnc(-c3ccccc3)o2)cc1 [wact-425] | 34.5 ± 9.2%
O=C(Nc1ccc(I)cc1)c1ccco1 [wact-27] | 10 ± 8.3%
COc1ccc(C=Cc2ccccn2)cc1 [wact-622] | 0%
CCSc1nnc(-c2ccc(Cl)cc2Cl)o1 [wact-4] | 0%
C=CCSc1nnc(-c2ccc(Cl)cc2Cl)o1 [wact-5] | 0%
c1csc(-c2cnc3ccccc3n2)c1 [wact-21] | 0%
O=[N+]([O-])c1ccc(CSc2ccc(Cl)cc2)cc1 [wact-3] | 52.6 ± 13%
c1ccc(-c2noc(-c3cccs3)n2)cc1 [wact-7] | 0%
O=C(c1ccc(Br)cc1)N1CCN(c2ccc([N+](=O)[O-])cc2)CC1 [wact-381] | 99.5 ± 0.5%
O=[N+]([O-])c1ccc(N2CCN(CC3CC4C=CC3C4)CC2)cc1 (stereo not drawn) [wact-46] | 0%
O=C(NCCCCc1ccccc1)c1ccccc1F [wact-400] | 0%
Cc1ccccc1C(=O)NCCc1ccccc1 [wact-406] | 0%
Clc1ccc(-c2cn3ccsc3n2)cc1 [wact-1] | 0%
O=C(Nc1ccc(-c2nc3ccccc3s2)cc1)c1ccccc1F [wact-415] | 100%
O=[N+]([O-])c1ccc(N2CCN(CC3CCCCC3)CC2)cc1 [wact-45] | 0%
O=[N+]([O-])c1ccc(-n2ccc3ccccc32)cc1 [wact-213] | 40.3 ± 22%
CCOc1ccc(-c2cnc3ccccc3n2)cc1 [wact-24] | 69.5 ± 6.4%
O=C1CC(N2CCN(c3ccc([N+](=O)[O-])cc3)CC2)C(=O)N1c1ccccc1F (stereo not drawn) [wact-56] | 0%
Fc1ccc(-c2cn3ccsc3n2)cc1 [wact-433] | 0%
c1ccc2nc(-c3nc4ccccc4o3)ccc2c1 [wact-40] | 12.5 ± 2.8%
